Laboratory results: PubChem BioAssay AID1159580 (chemical genetic matrix, 2015)
“And” between values parts separate entries of the source, which are not always exact repeats. Identical values can stand only once. The campaign covered roughly 5,500 compounds. About 2,000 (36%) were called active. Inconclusive results (about 18%) are left out. No stated cut-off is given here; in the data, active means normalized growth mostly below about 0.91 (no sharp cut-off); inconclusive means no clear call, values can overlap the other calls; inactive means mostly above about 0.92. The list shows a part of the results.

Test: chemical genetic growth profiling, strain panel (AID 1159580);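 further: tested at 20 µM; growth read once vehicle control cultures reached saturation at 30 °C; 1 = growth at the plate median or of vehicle wells; lower values mean less growth of the strain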
Conditions: S. cerevisiae deletion strains, growth OD

Measured: normalized growth

OCc1ccccc1O
inactive: locus YAL021C, strain ccr4, active compounds read low 1.02 | locus YAL026C, strain drs2, active compounds read low 1.02 | locus YAL030W, strain snc1, active compounds read low 1 | locus YBL061C, strain skt5, active compounds read low 1.03 | locus YBR009C, strain hhf1, active compounds read low 1.02 | locus YBR021W, strain FUR4, active compounds read low 1.02 | locus YBR023C, strain chs3, active compounds read low 1.02 | locus YBR171W, strain sec66, active compounds read low 1.01 | locus YBR229C, strain ROT2, active compounds read low 1.02 | locus YBR231C, strain swc5, active compounds read low 1.03 | locus YBR279W, strain paf1, active compounds read low 1.03 | locus YCL011C, strain gbp2, active compounds read low 1.03 | locus YCL016C, strain dcc1, active compounds read low 1.02 | locus YCL029C, strain bik1, active compounds read low 0.995 | locus YCL069W, strain vba3, active compounds read low 1 | locus YCR088W, strain abp1, active compounds read low 1.04 | locus YDL005C, strain med2, active compounds read low 1.02 | locus YDL035C, strain GPR1, active compounds read low 1.02 | locus YDL040C, strain nat1, active compounds read low 1.01 | locus YDL074C, strain BRE1, active compounds read low 1.04 | locus YDL101C, strain DUN1, active compounds read low 1.02 | locus YDL134C, strain PPH21, active compounds read low 1.02 | locus YDL185W, strain tfp1, active compounds read low 0.992 | locus YDL192W, strain arf1, active compounds read low 0.991 | locus YDR001C, strain nth1, active compounds read low 1.02 | locus YDR069C, strain doa4, active compounds read low 1.03 | locus YDR101C, strain arx1, active compounds read low 0.987 | locus YDR137W, strain rgp1, active compounds read low 1.02 | locus YDR150W, strain NUM1, active compounds read low 1.02 | locus YDR159W, strain sac3, active compounds read low 1.05 | locus YDR162C, strain NBP2, active compounds read low 1 | locus YDR195W, strain ref2 1.02 | locus YDR297W, strain sur2, active compounds read low 1.02 | locus YDR318W, strain mcm21, active compounds read low 0.992 | locus YDR334W, strain swr1, active compounds read low 1.03 | locus YDR335W, strain msn5, active compounds read low 1.03 | locus YDR388W, active compounds read low 0.991 | locus YDR392W, strain spt3, active compounds read low 1.03 | locus YDR502C, strain sam2, active compounds read low 0.988 | locus YEL003W, strain gim4, active compounds read low 1.02 | locus YEL037C, strain rad23, active compounds read low 1 | locus YEL061C, strain CIN8 (second series), active compounds read low 1.01 | locus YEL061C, strain CIN8, active compounds read low 1.01 | locus YER015W, strain faa2, active compounds read low 0.998 | locus YER016W, strain bim1, active compounds read low 1.03 | locus YER110C, active compounds read low 0.995 | locus YER111C, strain swi4, active compounds read low 0.997 | locus YER155C, strain BEM2 (second series), active compounds read low 1.05 | locus YER155C, strain BEM2, active compounds read low 1.02 | locus YER167W, strain BCK2, active compounds read low 1.01 | locus YFR010W, strain ubp6, active compounds read low 1.02 | locus YGL078C, strain dbp3, active compounds read low 0.978 | locus YGL086W, strain mad1, active compounds read low 1.01 | locus YGL167C, strain pmr1, active compounds read low 1.02 | locus YGL173C, strain kem1, active compounds read low 1.02 | locus YGL227W, strain vid30, active compounds read low 1.03 | locus YGL240W, strain doc1, active compounds read low 1.05 | locus YGL248W, strain PDE1, active compounds read low 1.02 | locus YGL253W, strain hxk2, active compounds read low 1.02 | locus YGR135W, strain pre9, active compounds read low 0.982 | locus YGR252W, strain gcn5, active compounds read low 0.994 | locus YHR013C, strain ard1, active compounds read low 1.06 | locus YHR027C, strain rpn1, active compounds read low 1.02 | locus YHR030C, strain SLT2, active compounds read low 1.01 and 1.09 | locus YHR079C, strain IRE1 (second series), active compounds read low 0.977 | locus YHR079C, strain IRE1, active compounds read low 1.09 | locus YHR094C, strain hxt1, active compounds read low 0.982 | locus YHR129C, strain ARP1, active compounds read low 1.02 | locus YHR142W, strain chs7, active compounds read low 1.03 | locus YHR200W, strain rpn10, active compounds read low 0.995 | locus YIL066C, strain RNR3, active compounds read low 1.02 | locus YIL073C, strain SPO22, active compounds read low 0.949 | locus YIL125W, strain kgd1, active compounds read low 0.993 | locus YIR030C, strain dcg1, active compounds read low 0.989 | locus YJL092W, strain hpr5, active compounds read low 1.02 | locus YJL095W, strain BCK1 (second series), active compounds read low 1.02 | locus YJL095W, strain BCK1, active compounds read low 1.02 and 1.04 | locus YJL115W, strain asf1, active compounds read low 1.03 | locus YJL129C, strain trk1, active compounds read low 1.01 | locus YJL134W, strain LCB3, active compounds read low 1.02 | locus YJL154C, strain vps35, active compounds read low 1.02 | locus YJL164C, strain tpk1, active compounds read low 1.02 | locus YJL166W, strain qcr8, active compounds read low 1.02 | locus YJL168C, strain set2, active compounds read low 0.99 | locus YJL187C, strain SWE1 (second series), active compounds read low 1.02 | locus YJR043C, strain POL32, active compounds read low 1.02 | locus YJR066W, strain TOR1, active compounds read low 1.01 | locus YJR075W, strain HOC1, active compounds read low 1.02 | locus YKL009W, strain mrt4, active compounds read low 0.988
